pPAFAH FP inh: pPAFAH (human) enzyme inhibition; Q13093; recombinant pPAFAH, FP-rhodamine probe fluorescence polarization; inhibition, % at 3.39 µM; 330,000 tested, 1.5% active; AID 463082;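 active = inhibition above the mean inhibition across the screen plus 3 SD, cut at about 25% in these data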;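 also: inhibitors block binding of the rhodamine activity-based probe so polarization drops; 0% = enzyme with DMSO and 100% = wells lacking pPAFAH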
PAFAH1B2 inh: blocks human PAF acetylhydrolase 1b catalytic subunit 2. recombinant PAFAH1B2, FP-rhodamine activity probe, fluorescence polarization. inhibition, % at 3.39 µM. 340,000 tested, 1.2% active. AID 492953;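 active = inhibition above the mean of all tested compounds plus 3 SD, cut at about 24% in these data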;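 also: 0% = enzyme with DMSO and 100% = wells lacking PAFAH1B2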
Target sequence (P68402 whole entry, looked up): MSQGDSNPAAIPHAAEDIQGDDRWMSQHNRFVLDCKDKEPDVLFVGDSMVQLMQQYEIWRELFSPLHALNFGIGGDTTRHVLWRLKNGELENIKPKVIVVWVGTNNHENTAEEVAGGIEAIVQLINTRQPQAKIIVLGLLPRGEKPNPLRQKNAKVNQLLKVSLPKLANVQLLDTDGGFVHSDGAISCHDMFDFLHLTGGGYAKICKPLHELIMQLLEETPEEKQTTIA
Rin1 Abl inh: blocks binding of human Rin1 to Abl | P00519+Q13671 | TR-FRET Rin1/Abl binding, biochemical | inhibition, % at 7.35 µM | 360,000 tested, 0.4% active | AID 588664; in the data active = inhibition above about 5%, passing the limit was not always enough
PAFAH2 inh: inhibitors of human PAFAH2 | recombinant PAFAH2, FP-rhodamine activity probe, fluorescence polarization | inhibition, % at 3.39 µM | 340,000 tested, 0.99% active;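 active = inhibition above the mean over all tested compounds plus 3 SD, cut at about 30% in these data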;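 also: inhibitors block probe labeling of enzyme so polarization drops; 0% = enzyme with DMSO and 100% = wells lacking PAFAH2 protein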
PAFAH1B3 inh: blocks human PAF acetylhydrolase 1B catalytic subunit 3; AID 492972; 340,000 tested, 0.28% active; inhibition, % at 3.39 µM; recombinant PAFAH1B3, FP-rhodamine probe, fluorescence polarization; Q15102;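 active = inhibition above the screen-wide average of all tested compounds plus 3 SD, cut at about 25% in these data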;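 also: 0% = enzyme with DMSO only and 100% = wells lacking PAFAH1B3 protein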
Target sequence (Q15102 whole entry, looked up): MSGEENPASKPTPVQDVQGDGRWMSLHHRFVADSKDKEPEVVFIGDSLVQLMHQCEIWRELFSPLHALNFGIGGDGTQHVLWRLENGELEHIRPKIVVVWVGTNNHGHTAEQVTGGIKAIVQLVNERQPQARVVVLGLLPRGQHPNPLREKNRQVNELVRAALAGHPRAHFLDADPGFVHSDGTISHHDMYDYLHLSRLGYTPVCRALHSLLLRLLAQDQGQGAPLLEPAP
eLon inh: E. coli protease La inhibition; P0A9M0; purified E. coli Lon protease, fluorescence polarization; 360,000 tested, 0.42% active; inhibition, % at 7.94 µM; in the data active = inhibition above about 13%, passing the limit was not always enough;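 also: 0% = enzyme with probe and DMSO and 100% = no enzyme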
Rin1 Abl conf: Rin1-Abl interaction inhibition confirmation | shares compounds with Rin1 Abl inh | TR-FRET Rin1-Abl binding, purified proteins | inhibition, % at 7.35 µM | 1,300 tested, 49% active | AID 602124
GFP quench: GFP fluorescence interference artifact. shares compounds with Rin1 Abl inh. inhibitors/quenchers counterscreen. inhibition, % at 6.75 µM. 1,300 tested, 8.5% active. AID 602125;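 also: ABL1-eGFP fusion protein alone without its partner RIN1-SBP; 0% = protein with vehicle and 100% = wells lacking protein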
GFP quench DR: counter-screen for Rin1-Abl inhibitors: GFP quenchers, dose response; shares compounds with Rin1 Abl inh; GFP fluorescence interference/quenching counterscreen; IC50, µM; 230 tested, under 10 active; call rule not given here;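 also: ABL1-eGFP fusion protein alone without its RIN1 binding partner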
The depositor's hits bear a star. Sampled rows, rich in hits. Any-hit rate of the full collection: about 3.1%. Rule as the data show it, unless noted: active = inhibition above about 6.5%; inactive = the rest.

Cc1ccc(NC(=O)CSc2nc3c(c(=O)n(C)c(=O)n3C)n2C)cc1 was read as pPAFAH FP inh 7, PAFAH1B2 inh -7, Rin1 Abl inh 6.8*, PAFAH2 inh 4, PAFAH1B3 inh -4, eLon inh 7, Rin1 Abl conf 0 and GFP quench -4.
`Nc1c(C(=O)NCc2ccc3c(c2)OCO3)nnn1Cc1cccc(F)c1` gave pPAFAH FP inh 2, PAFAH1B2 inh 6, Rin1 Abl inh 8.4*, PAFAH2 inh -1, PAFAH1B3 inh -1, eLon inh -9, Rin1 Abl conf 10* and GFP quench -2.
Screening O=C(CCNC(=O)c1ccc(Br)cc1)NCc1ccncc1 returned pPAFAH FP inh -3, PAFAH1B2 inh -3, Rin1 Abl inh 10*, PAFAH2 inh 8, PAFAH1B3 inh 8, eLon inh 2, Rin1 Abl conf 3 and GFP quench 1.
CC1(C)CCC[C@]2(C)[C@H]3Cc4cc(O)ccc4O[C@]3(C)CC[C@@H]12 was read as pPAFAH FP inh 22, PAFAH1B2 inh 12, Rin1 Abl inh 1, PAFAH2 inh 14, PAFAH1B3 inh 8 and eLon inh -2.
CC1NC(=O)NC1CCCCCC(=O)Nc1ccc(F)cc1 (configuration not stated) was read as pPAFAH FP inh 2, PAFAH1B2 inh 2, Rin1 Abl inh 84*, PAFAH2 inh 4, PAFAH1B3 inh 7, eLon inh -5, Rin1 Abl conf 98*, GFP quench 0 and GFP quench DR >68.
CC(Sc1nnc(C(C)Oc2ccc(F)cc2)o1)C(=O)NCc1ccc2c(c1)OCO2 (configuration not stated) was read as Rin1 Abl inh 0 and eLon inh -10.
`O=C(Cc1ccc(NC(=O)C2CCN(C(=O)C3CC3)CC2)cc1)Nc1ccc(C(=O)N2CCOCC2)cc1` gave PAFAH1B2 inh -4, Rin1 Abl inh 8.9*, PAFAH2 inh 2, PAFAH1B3 inh 1, eLon inh -4, Rin1 Abl conf 9.7* and GFP quench -2.
`C=CCNc1ncnc2c1ncn2[C@H]1CN(Cc2ccc(-c3ccccc3)cc2)C[C@@H](CO)O1` gave Rin1 Abl inh 19*, eLon inh -2, Rin1 Abl conf 17*, GFP quench 0 and GFP quench DR >68.
Screening O=C1CN(C(=O)CN2CCN(S(=O)(=O)c3ccccc3F)CC2)c2ccccc2N1 returned Rin1 Abl inh 1 and eLon inh 2.
`COc1ccc(Br)cc1C(=O)Nc1ccccc1N1CCCC1` gave pPAFAH FP inh 9, PAFAH1B2 inh 4, Rin1 Abl inh 6.6*, PAFAH2 inh 3, PAFAH1B3 inh -3, eLon inh 4, Rin1 Abl conf -2 and GFP quench 1.
CC(C)(C)OC(=O)N1CCCN(C(c2ccnc3ccccc23)c2nnnn2-c2ccc3c(c2)OCCO3)CC1 (configuration not stated) was read as eLon inh 2.
COc1ccc(N2CC(C(=O)N3CCN(C(=O)c4ccco4)CC3)CC2=O)cc1 (configuration not stated) was read as pPAFAH FP inh 2, PAFAH1B2 inh -3, Rin1 Abl inh 1, PAFAH2 inh -10, PAFAH1B3 inh 8 and eLon inh -6.
For Cc1ccc(NC(=O)COC(=O)Cc2ccsc2)cc1S(=O)(=O)N(C)C the results were pPAFAH FP inh 19, PAFAH1B2 inh 2, Rin1 Abl inh -1, PAFAH2 inh 9, PAFAH1B3 inh 3 and eLon inh 0.
`Cc1cc(C(=O)N/N=C\c2cc(C(C)(C)C)ccc2O)n[nH]1` gave pPAFAH FP inh 9, PAFAH1B2 inh 2, Rin1 Abl inh 0, PAFAH2 inh -9, PAFAH1B3 inh 4 and eLon inh 1.
Screening Oc1cc2c(cc1O)C1c3ccc(O)c(O)c3OCC1(O)C2 (configuration not stated) returned pPAFAH FP inh 1, PAFAH1B2 inh 4, Rin1 Abl inh 31*, PAFAH2 inh -2, PAFAH1B3 inh 7, eLon inh 10, Rin1 Abl conf 31* and GFP quench 20*.
For O=C(N/N=C/c1ccc(-c2cccc([N+](=O)[O-])c2)o1)c1cccs1 the results were pPAFAH FP inh 10, PAFAH1B2 inh 3, Rin1 Abl inh 1, PAFAH2 inh 7, PAFAH1B3 inh 3 and eLon inh -4.
Screening O=C(CSc1nc2ccccc2s1)NC1CCCc2ccccc21 (configuration not stated) returned pPAFAH FP inh -5, PAFAH1B2 inh 5, Rin1 Abl inh 7.5*, PAFAH2 inh 1, PAFAH1B3 inh 5, eLon inh 0, Rin1 Abl conf -1 and GFP quench 1.
`CC(NC(=O)CSc1nnnn1C1CC1)c1ccccc1Br` (configuration not stated) gave pPAFAH FP inh 2, PAFAH1B2 inh 3, Rin1 Abl inh 2, PAFAH2 inh -1, PAFAH1B3 inh 3 and eLon inh 5.
Screening O=C(CN1C(=O)CSc2cc(S(=O)(=O)N3CCCCCC3)ccc21)NCCc1ccccc1 returned pPAFAH FP inh 5, PAFAH1B2 inh 9, Rin1 Abl inh 6.1*, PAFAH2 inh 10, PAFAH1B3 inh 1, eLon inh -10, Rin1 Abl conf -2 and GFP quench 0.
`COc1ccccc1C(=O)NCCN1CCN(c2ccccc2)CC1` gave pPAFAH FP inh -2, PAFAH1B2 inh 3, Rin1 Abl inh -2, PAFAH2 inh -4, PAFAH1B3 inh 15 and eLon inh 0.
Screening O=C(Nc1ccc(Cl)c(Cl)c1)Nn1cnnc1 returned PAFAH1B2 inh -4, Rin1 Abl inh 1, PAFAH2 inh -3, PAFAH1B3 inh 0 and eLon inh -8.

Source: PubChem
